Shown are actives, neighbours in structure and some others; about 5.7% of the full set was active somewhere.
Giardia killer: kills Giardia lamblia; activity change, % at 7.66 µM, hits read low; AID 540267; Giardia lamblia trophozoite viability; 0.15% of 340,000 active; in the data active = activity change below about -80%; inconclusive = between about -30% and that limit;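 also: parasites exposed to compound for two days anaerobically before the ATP read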
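Luminescence from cellular ATP indicates surviving trophozoites (100 cells/well) following 48 hrs anaerobic compound treatment at 37 deg C; signal develops 15-30 min at room temperature.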
A549 tox-1: counter-screen for Nrf2 inhibitors: cytotoxicity in A549 cells; A549 ARE-Fluc cells, CellTiter-Fluor viability, 18-24 h; 0.16% of 390,000 active; Potency, µM (doses to about 46 µM), for the others: at the top dose activity change, negative = cytotoxicity, usual class: inhibitors; also: potency is read from the fitted curve at half-maximal effect
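A549 ARE-Fluc cells in 5% FBS OPTI-MEM, 5000 cells/well, rested 2 h then exposed to compounds in concentration-response for 18-24 h at 37 °C. Viability by CellTiter-Fluor fluorescence (Ex 405/Em 525) after 30 min; luciferase luminescence (BugLite, 15 min, RT) read afterwards.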
Nrf2 block: Nrf2 pathway inhibition; A549 ARE-Fluc reporter, luciferase luminescence, 18-24 h; 2.1% of 360,000 active; Potency, µM (doses to about 46 µM), inactives show at the highest dose activity change, negative = inhibition, usual class: inhibitors; also: potency is read from the fitted curve at half-maximal effect; nearly all actives have a fitted effect of over 60% in size
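Concentration-response testing used A549 ARE_Fluc cells at 5000 cells/well. Following an 18-24 h compound incubation, viability was read by fluorescence (Ex 405/Em 525) and luciferase output by luminescence.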
KB-V1 cytotox: KB-V1 MDR subline cytotoxicity. AID 1347076. KB-V1 MDR cells viability, CellTiter-Glo, 72 h. 3.4% of 400,000 active. Potency, µM (top dose mostly 46.1 µM), actives largely listed as cytotoxic; also: potency is read from the fitted curve at half-maximal effect; nearly all actives have a fitted effect of over 60% in size
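Cytotoxicity via CellTiter-Glo luminescence after 72 h compound exposure at 37 degrees C. Cells: drug-selected KB-V1 line, DMEM phenol-red free plus 10% FBS. Compounds tested at multiple concentrations; normalized data fitted to concentration-effect curves.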
PI4K2A inh: blocks human PI4K2A kinase activity; Q9BTU6; purified PI4K2A, ADP-Glo luminescence, 1 h; hits give low values; activity change, negative = inhibition, % at 76.9 µM; 0.13% of 420,000 active; in the data active = activity change below about -50%; inconclusive = mostly about -30% to -49%;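 also: -100% = wells without enzyme as full effect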
Target sequence (Q9BTU6 whole entry, looked up): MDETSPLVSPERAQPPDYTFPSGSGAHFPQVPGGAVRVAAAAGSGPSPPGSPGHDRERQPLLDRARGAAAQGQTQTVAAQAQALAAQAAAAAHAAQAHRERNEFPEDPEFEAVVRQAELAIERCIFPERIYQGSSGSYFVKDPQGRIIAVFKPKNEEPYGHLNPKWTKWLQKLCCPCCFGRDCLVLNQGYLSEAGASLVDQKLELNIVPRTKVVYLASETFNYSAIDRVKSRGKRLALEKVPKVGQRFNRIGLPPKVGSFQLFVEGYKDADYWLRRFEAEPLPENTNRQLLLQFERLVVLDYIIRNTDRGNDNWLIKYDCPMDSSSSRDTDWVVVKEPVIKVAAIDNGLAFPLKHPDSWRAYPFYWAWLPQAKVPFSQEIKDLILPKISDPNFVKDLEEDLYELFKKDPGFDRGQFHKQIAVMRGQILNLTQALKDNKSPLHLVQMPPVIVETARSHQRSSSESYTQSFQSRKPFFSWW
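In this quantitative HTS, ADP production by PI4K2A was quantified luminescently after 1 h at ambient temperature; 100 microM adenosine served as plate-quality control.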
KB-3-1 tox: kills parental KB-3-1 adenocarcinoma cells | Potency, µM (doses to about 46.1 µM), most hits filed as cytotoxic | KB-3-1 viability, CellTiter-Glo ATP luminescence, 72 h | 1.4% of 400,000 active; also: potency is read from the fitted curve at half-maximal effect; nearly all actives have a fitted effect of over 60% in size
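Luminescent ATP read-out (CellTiter-Glo) measures survival of drug-naive KB-3-1 cells after 72 h compound exposure at 37 °C. Titration series was screened from lowest to highest concentration, with DMSO vehicle plates as background controls.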
FLuc enzyme inh: firefly luciferase inhibition, Nrf2 hit validation; shares compounds with Nrf2 block; purified firefly luciferase, luminescence inhibition; Potency, µM (titrated, usually from 57.5 µM), inactives show at the highest dose activity change, negative = inhibition, usual class: inhibitors; 4% of 1,400 active; AID 720522; also: potency is read from the fitted curve at half-maximal effect; nearly all actives have a fitted effect of over 65% in size
A549 tox-2: counter-screen for Nrf2 inhibitors: cytotoxicity in A549 ARE cells; A549 ARE-Fluc cells, cytotoxicity counterscreen; shares compounds with Nrf2 block; AID 720523; 2% of 1,400 active; Potency, µM (titrated, usually from 46.1 µM), for inactives: top-dose activity change, negative = cytotoxicity, usual class: inhibitors;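 also: potency is read from the fitted curve at half-maximal effect; cells exposed to compounds for 18 to 24 hours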
ARE-Fluc inh: confirmation of Nrf2 inhibitors in A549 ARE reporter cells. AID 720524. Potency, µM (top dose mostly 46.1 µM), without a hit: top-dose activity change, negative = inhibition, hits mostly inhibitors. 74% of 1,400 active. A549 ARE-firefly luciferase reporter, luminescence. shares compounds with Nrf2 block; also: potency is read from the fitted curve at half-maximal effect; nearly all actives have a fitted effect of over 65% in size
Active calls of the source: *; i = inactive; u = inconclusive; x = no result shown. Unless noted, calls follow the shape of the dose curve; as a rule, active = well fitted curve in the direction sought with a large enough effect; inconclusive = small, poorly fitted or top-dose-only effect, or another doubt; inactive = no such curve, though single readings can be large; an effect the other way counts as inactive or inconclusive. Unless noted, % is scaled to controls: 0 for no effect and ±100 for the full control effect.

SMILES | Giardia killer | A549 tox-1 | Nrf2 block | KB-V1 cytotox | PI4K2A inh | KB-3-1 tox | FLuc enzyme inh | A549 tox-2 | ARE-Fluc inh
c1ccc2c(c1)CCN(c1ncnc3c1[nH]c1ccccc13)C2 | -5 | -25% | 5.8µM* | 9.2µM* | 3 | i | -24% | -10% | 5.8µM*
CCOC(=O)[C@@]12CCCC=C1N(CCc1ccc(Cl)cc1)C(=O)[C@H]2CC(=O)NCc1ccccc1 | x | x | x | x | 2 | x | x | x | x
O=S(=O)(NCc1cn2ccsc2n1)c1ccc(Oc2ccccc2)cc1 | -1 | u | 7.3µM* | i | -5 | u | -1% | -6% | 7.3µM*
COc1ccc(CNC(=O)c2cccc(N3CCCS3(=O)=O)c2)cc1OC | x | -10% | 2.6µM* | x | -3 | x | -1% | -1% | u
O=C1C[C@H](c2ccccc2Cl)N1S(=O)(=O)c1ccccc1[N+](=O)[O-] | -18 | -1% | u | x | x | x | x | x | x
Cc1cc(Br)ccc1NC(=O)c1cn(C2CCCC2)c(=O)c2c1c1ccccc1n2C | x | 0% | u | i | -2 | u | x | x | x
Cn1c(COc2ccccc2)nnc1SCC(=O)Nc1ccccc1-c1ccccc1 | x | x | x | x | -4 | x | x | x | x
O=C(c1cc(COc2ccc3ncccc3c2)on1)N1CCC(O)CC1 | 20 | -5% | 8.2µM* | i | 3 | u | -26% | -1% | -8%
COc1cc(NC(=O)c2cccc(COCC(F)(F)C(F)F)c2)cc(OC)c1OC | -7 | 2% | 9.2µM* | u | -10 | u | -7% | 0% | -11%
COc1cccc(CNC(=O)Cn2c(-c3ccccc3)cc(C(C)=O)c2C)c1OC | x | x | x | x | -4 | x | x | x | x
COc1ccc(C(=O)C2CCCN(S(=O)(=O)c3ccc(C(C)=O)cc3)C2)c(C)c1 (centres undefined) | 3 | -14% | 8.2µM* | u | 0 | u | 5% | -2% | x
COc1ccccc1C1=Nn2c(nnc2-c2ccccc2O)SC1 | x | -9% | -15% | x | x | x | x | x | x
Cc1ccc(CNc2c(C)c(C)nc3nncn23)cc1 | -13 | -7% | 3.7µM* | i | 3 | i | -1% | 1% | 4.1µM*
CC(=O)Nc1sc2c(c1-c1nc3ccccc3s1)CCN(C(C)C)C2 | 16 | -11% | 6.5µM* | u | 2 | 7.3µM* | 0% | -27% | 6.5µM*
O=S(=O)(Nc1cc(Br)cc2cccnc12)c1cccc2ccccc12 | -6 | u | 2.3µM* | x | x | x | -1% | u | 7.3µM*
Cc1ccc(NC(=O)Cc2cccc(OC(F)F)c2)c(S(=O)(=O)N2CCOCC2)c1 | x | x | x | x | -1 | x | x | x | x
C=CCNC(=O)Nc1ccc2c(c1)[C@@]1(CC(=O)N(CC(C)C)C1c1ccccc1)C(=O)N2C (some centres undefined) | x | x | x | x | 0 | x | x | x | x
COc1cc(/C=C/c2cc[n+](C)c3ccccc23)cc(OC)c1OC | x | x | x | i | x | u | x | x | x
Cc1ccc(C(=O)Nc2sc3c(c2C(=O)O)CCC(C)C3)o1 (centres undefined) | -16 | -22% | 5.8µM* | i | -1 | u | 2.4µM* | -27% | 5.2µM*
Cn1nnnc1SCCCNCc1cc(Br)ccc1OCc1ccccc1F | x | -16% | u | i | 3 | i | x | x | x
Cc1nc(N)nc(N)c1-c1ccc(Cl)c(Cl)c1 | 2 | -6% | u | i | -4 | u | 2% | -12% | 1.2µM*
CC[n+]1c(/C=C2\Sc3ccccc3N2C)ccc2cccc(C)c21 | -13 | u | 3.7µM* | 16µM* | -3 | 0.46µM* | -14% | 6.5µM* | 2.6µM*
Cc1nc(NS(=O)(=O)c2ccccc2)sc1C(=O)NNS(=O)(=O)c1ccccc1 | 3 | 0% | -1% | i | 3 | i | x | x | x
CN(C)c1ccc(/C=C/c2ccc3c4ccccc4ccc3[n+]2-c2ccccc2)cc1 | 10 | 10µM* | 3.7µM* | 9.2µM* | -54* | 0.29µM* | u | 7.3µM* | 2.9µM*
CC(=O)c1c(C)n(CC(=O)NCc2ccc3c(c2)OCO3)c2ccccc12 | -8 | -5% | 5.8µM* | 2.9µM* | 0 | 16µM* | 1% | 11% | u
SMILES | Giardia killer | A549 tox-1 | Nrf2 block | KB-V1 cytotox | PI4K2A inh | KB-3-1 tox | FLuc enzyme inh | A549 tox-2 | ARE-Fluc inh
O=C(NCc1ccccc1)c1cccc(COc2ccccc2Cl)c1 | 3 | -4% | u | u | 6 | i | x | x | x
COc1ccc(OCC(=O)Nc2nnc3n2CCS3)cc1 | x | -9% | x | u | -1 | i | x | x | x
Cc1ccc(NC(=O)CN2C(=O)c3cccnc3Sc3ccccc32)cc1C | x | 9% | u | x | 7 | x | u | 1% | 62%
C/C(=N/NC(=O)c1ccc(C(C)(C)C)cc1)c1ccccn1 | 9 | u | 5.8µM* | u | -2 | 2.6µM* | 11µM* | u | u
Cc1cc(S(=O)(=O)NCc2ccncc2)c(C)cc1Br | -24 | -8% | 4.1µM* | u | 6 | i | -1% | -4% | u
Cc1ccc(S(=O)(=O)NCc2ccc(C(=O)N3CCN(c4ccc([N+](=O)[O-])cc4)CC3)cc2)cc1 | -7 | u | 5.2µM* | u | 0 | u | -1% | -21% | 5.8µM*
C[n+]1ccc(/C=C/c2c[nH]c3ccc(F)cc23)cc1 | -4 | u | 1.2µM* | i | 3 | 8.2µM* | 1% | u | 1.8µM*
CC1(C)CC2CC(C)(CN2C(=O)COC(=O)c2ccccc2C(F)(F)F)C1 (centres undefined) | -18 | -14% | 3.7µM* | i | 2 | i | 0% | -1% | -24%
C=CCOC(=O)Nc1snnc1C | -24 | 3% | x | i | -8 | i | x | x | x

From PubChem BioAssay
